The results in this text go back to PubChem BioAssay AID488969 (Vanderbilt High Throughput Screening Facility, 2010).

In all, about 110,000 compounds were measured (“z-score”: median about -0.1, highest 2% from about 2 on). The sample holds the highest values, similar compounds and a random draw of the others, so the mix is not that of the screen. Active and inactive are the calls of the source.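 Rule for the calls: active = z-score in the third read window above 3 or below -3; inactive = the rest.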

The target of this experiment is Metabotropic glutamate receptor 8 (Rattus norvegicus) (UniProt P70579). Briefly: rat mGluR8 modulators via GIRK flux, primary screen, cell-based, thallium flux, HTS (AID 488969). Conditions: HEK293 rat mGluR8, GIRK (G protein-gated inwardly rectifying potassium channel) thallium flux, FluoZin2; at 10 µM; stronger effect = higher value; submaximal glutamate (EC20) added with thallium.
Chain of Metabotropic glutamate receptor 8 (Rattus norvegicus) (P70579 whole entry, looked up): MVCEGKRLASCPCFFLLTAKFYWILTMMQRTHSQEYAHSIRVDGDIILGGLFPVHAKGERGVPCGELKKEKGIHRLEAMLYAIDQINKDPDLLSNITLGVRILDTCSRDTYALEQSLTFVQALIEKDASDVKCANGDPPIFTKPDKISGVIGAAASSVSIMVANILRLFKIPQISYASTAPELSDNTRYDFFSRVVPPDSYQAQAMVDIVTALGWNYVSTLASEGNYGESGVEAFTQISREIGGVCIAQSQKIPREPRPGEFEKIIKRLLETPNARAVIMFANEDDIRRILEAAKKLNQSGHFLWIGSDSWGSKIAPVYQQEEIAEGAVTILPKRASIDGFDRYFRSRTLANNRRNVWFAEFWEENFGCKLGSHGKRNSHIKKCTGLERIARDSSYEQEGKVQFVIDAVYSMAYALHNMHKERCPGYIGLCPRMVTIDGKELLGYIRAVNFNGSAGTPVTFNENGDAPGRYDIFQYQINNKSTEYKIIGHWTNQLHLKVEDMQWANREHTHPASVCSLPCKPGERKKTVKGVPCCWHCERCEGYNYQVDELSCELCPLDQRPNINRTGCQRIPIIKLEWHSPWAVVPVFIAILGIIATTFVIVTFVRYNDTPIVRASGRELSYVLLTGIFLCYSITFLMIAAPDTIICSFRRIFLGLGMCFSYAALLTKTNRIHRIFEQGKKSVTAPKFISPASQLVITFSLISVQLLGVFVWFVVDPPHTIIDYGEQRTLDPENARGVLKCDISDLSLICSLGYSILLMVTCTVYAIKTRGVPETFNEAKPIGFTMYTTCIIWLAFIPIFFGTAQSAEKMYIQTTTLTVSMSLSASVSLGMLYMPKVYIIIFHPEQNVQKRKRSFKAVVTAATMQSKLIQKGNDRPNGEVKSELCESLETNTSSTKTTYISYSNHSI
Compound `NC(=O)C1CCN(C(=O)COc2ccc3ccccc3c2)CC1` had a z-score of 0.115. For `CC12CCC(C(=O)N3CCCc4ccccc43)(CC1=O)C2(C)C` (stereo unspecified) the value was 3.5 (active). For `N/C(=N\OC(=O)c1ccc(Cl)c(Cl)c1)c1cccnc1` the value was -0.145. In the case of `Cc1ccc(C)n1NC(=O)c1ccc(Cl)cc1Cl`, the z-score is 0.557. For `CC(=O)Nc1ccc(NC(=O)CSCc2cnn(-c3ccccc3)c2-n2cccc2)cc1` the value was -0.225.

`CC(C)CCNC(=S)Nc1ccc([N+](=O)[O-])cc1` returned a z-score of 1.2. The figure for `Cc1sc(NC(=O)C2C3CCC(O3)C2C(=O)O)c(C(=O)OC(C)C)c1-c1ccc(Cl)cc1` (stereo unspecified) is -0.429; for `CC1(C)Cc2nc3sc4c(OCc5ccccc5)ncnc4c3cc2CO1` it is -0.0531. The figure for `Cc1ccc(N2CC(C(=O)N/N=C/c3sccc3C)CC2=O)cc1` (stereo unspecified) is 3.3 (active); for `Cc1cc(NC(=O)CSc2nnc(-c3ccco3)o2)no1` it is 0.184; for `Cc1cccc(Sc2ccc([N+](=O)[O-])cn2)c1` it is -1.63. For `CCCCn1c(CN2CCN(c3ccc(F)cc3)CC2)nc2c1c(=O)n(C)c(=O)n2C` the value was -0.751; for `CC(C(=O)NCCN1C(=O)S/C(=C\c2cccs2)C1=O)N1C(=O)c2ccccc2C1=O` (stereo unspecified), -0.139.

With `N=c1sccn1CC(=O)Nc1ccc(Cl)c(S(=O)(=O)N2CCOCC2)c1`, the z-score was 0.131. For `OC(COc1ccc(OCC(O)CN2CCCCCC2)cc1)CN1CCCCCC1` (stereo unspecified) the value was -0.0132.

Regarding `Cc1csc(NC(=O)Nc2cccc(Cl)c2)n1`, the z-score is 0.398.

`Cc1ccc(-c2nnc(CSc3nc(C(C)C)nc4sc(C)c(C)c34)o2)cc1` yielded a z-score of 1.42.

As to `COC(=O)C1=C(C)NC(=O)/C1=C\c1ccco1`, the z-score was 8.73 (active). `O=C(OCCN1C(=O)CCC1=O)c1ccc(S(=O)(=O)N2CCCCC2)cc1` gave a z-score of -1.06. The figure for `CC1CCCC(C)N1C(=O)CSc1nnnn1-c1cccc2c1CCCC2` (stereo unspecified) is -0.621; for `CCOc1cccc(CNCCO)c1OCc1ccc(Cl)cc1Cl` it is 0.93. For `Cc1ccc(-c2c(C)n([O-])c3c([n+]2=O)CCC3)cc1` the value was -0.263; for `Cn1c(C(=O)NCCCN2CCOCC2)cc2c(=O)n(C)c3ccccc3c21`, 0.0335. On to `CCOC(=O)C(Cc1ccccc1)NC(C)=O` (stereo unspecified), for which the z-score came to -0.16. The figure for `CC1=C(C)CC(C(=O)Nc2cccc(Cl)c2)C(C(=O)O)C1` (stereo unspecified) is -0.289; for `CC1Cc2nc(SCC(=O)N3CCN(c4ccccc4)CC3)n(CCc3ccccc3)c(=O)c2S1` (stereo unspecified) it is -1.13. Compound `Cc1cccc(Nc2nc(N)c([N+](=O)[O-])c(NCc3ccco3)n2)c1` yielded a z-score of 2.38. For `COCc1cc(=O)[nH]c(Nc2nc(C)c3cc(OC)ccc3n2)n1` the value was -0.401; for `CC1CCCCN1CC(=O)Nc1ccc(Oc2ccccc2)cc1` (stereo unspecified), 3.58 (active); for `Cc1ccccc1Cn1c(CN2CCc3ccccc3C2)nc2c1c(=O)n(C)c(=O)n2C`, -0.399. In turn, `Cc1ccc(-c2cc(C(=O)N3CCCC3)no2)cc1` had a z-score of -0.457. For `CC(=O)Oc1ccc2oc(=O)c3c(c2c1)CCCN3C(=O)CN1CCN(c2ncccn2)CC1` the value was -0.26. For `Cc1nc(-c2ccccc2)sc1-c1n[nH]c(=S)n1C`, the z-score was 0.154. The figure for `Cc1ccnc2nc(C(=O)Nc3ccc(N4CCOCC4)cc3)nn12` is 0.0976; for `O=C(CSCc1ccc(Br)cc1)N=Nc1c(O)[nH]c2ccccc12` it is 2.84. The figure for `CC(C)CC(=O)NC(=S)N(Cc1ccccc1)Cc1ccccc1` is 8.66 (active); for `CCOC(=O)c1c(C)[nH]c(=S)c(C#N)c1-c1ccc(OC)cc1` it is 0.501. For `CCOC(=O)c1c(NC(=O)CSc2nnc(CNc3ccc(Cl)cc3)o2)sc(C)c1C` the value was -0.783; for `O=C(c1ccccc1)C(Sc1ncn[nH]1)c1ccccc1` (stereo unspecified), -0.672; for `C=CCn1cc([N+](=O)[O-])nc1C`, -0.339.

The compound `COc1ccc2cc(S(=O)(=O)NCCCN3CCOCC3)ccc2c1` displayed a z-score of -0.0146. `CC1CCN(C(=S)NC2CCCCC2)CC1` displayed a z-score of -0.176. Regarding `CCc1[nH]nc2c1C(c1ccncc1)C(C#N)=C(N)O2` (stereo unspecified), the z-score was 0.499.

The compound `CCOC(=O)c1c(-c2ccc(OC)cc2)csc1/N=C/N(C)C` registered a z-score of -0.193. For `COc1ccc(-c2nnc(SC(C)C(=O)Nc3cccc(Cl)c3)o2)cc1` (stereo unspecified) the value was -0.517; for `Cc1cccc(NC(=S)NC(=O)/C=C/c2ccco2)n1`, 0.626; for `COc1cc(C(=O)NCc2nnc(SCC(=O)NCc3ccccc3)o2)cc(OC)c1OC`, 1.55. The figure for `O=C(NC(=S)Nc1cc([N+](=O)[O-])ccc1Cl)c1ccccc1` is 12.9 (active). For `COc1ccc(CC(=O)OCCN(C)C)cc1` the value was 0.0321; for `CCOc1ccc2c(c1)c(N=NC(=N)N)c(O)n2C`, -0.224; for `COc1ccc(/C=C2\N=C(SC)SC2=O)cc1OC`, -0.325.

In the case of `O=C(c1cccc(-n2cnnn2)c1)N1CC=C(c2ccccc2)CC1`, the z-score was 0.39. `CC(=O)N1CCN=C1SCc1ccc(Br)cc1` came in with a z-score of 2.58. The figure for `O=C(O)CSCC(=O)Nc1ccccc1` is 0.00603. For `Cc1ccccc1C(=O)NNC(=O)c1ccc(F)cc1` the value was 0.0481; for `COc1ccc(-n2nnnc2SCC(=O)N2CCOCC2)cc1`, 3.28 (active); for `FC(F)(F)c1nnc2ccc(N3CCCC3)nn12`, -0.343. The figure for `CCOC(=O)Cn1c(=O)oc2cc(S(=O)(=O)Nc3ccc(N(CC)CC)cc3C)ccc21` is 2.74; for `COc1ccc(C(=O)C(CCCCC(CN(C)C)C(=O)c2ccc(OC)cc2)CN(C)C)cc1` (stereo unspecified) it is -0.494. With `CC(c1ccco1)N(C(=O)c1ccccc1NS(=O)(=O)c1ccc(Cl)cc1)c1ccccn1` (stereo unspecified), the z-score was -0.362. The figure for `CCOC(=O)CC12CN3CN(C1)CC(CC(=O)OCC)(C3)C2=O` is -0.0089; for `COc1ccc(C(=O)C2CCN(S(=O)(=O)c3ccc4c(c3)OCCO4)CC2)cc1` it is 0.21; for `O=c1[nH]c2cccnc2n1Cc1ccccc1` it is -0.166. For `CCn1c(-c2cc3ccccc3cc2O)n[nH]c1=S` the value was 2.62.

Compound `Oc1ccc(/C=N/N=C(c2ccccc2)c2ccccc2)c(O)c1O` gave a z-score of -0.213. The compound `CCS(=O)(=O)N1CCN(C(=O)C(c2ccccc2)c2ccccc2)CC1` gave a z-score of -0.138. For `O=[N+]([O-])c1cccnc1N1CCC(c2cc(-c3cccc(C(F)(F)F)c3)n[nH]2)CC1` the value was -0.378; for `Cc1ccc(OCC(=O)c2ccc3c(c2)CCCC3)cc1C`, -0.12. For `COc1ccc2[nH]c(C)c(CCN3C(=O)C4C5C=CC(C5)C4C3=O)c2c1` (stereo unspecified) the value was -0.454; for `O=C(c1ccccc1)N1CCCc2ccccc21`, 3.33 (active).

As for `CCOC(=O)C1=C(C)NC(=O)NC1c1ccc(Br)o1` (stereo unspecified), the z-score came to 2.92. `CCOc1ccc(-c2nc(-c3ccncc3)no2)cc1OCC` came in with a z-score of 2.12. The figure for `O=C(NC(C(=O)O)c1ccccc1)c1ccc(S(=O)(=O)N2CCOCC2)cc1` (stereo unspecified) is -0.0595; for `Cc1cc(Cl)ccc1NC(=S)NCc1ccc(Cl)cc1` it is 0.0662.

In the case of `COc1ccc(Cl)cc1C(=O)NNC(=S)NC(=O)c1cc(-c2ccc(Cl)cc2)nc2ccccc12`, the z-score came out at 0.219. For `COc1ccc(OC)c(NC(=O)C2CC(=O)n3ncnc3N2)c1` (stereo unspecified) the value was -0.244; for `COc1ccccc1-c1noc(CCC(=O)Nc2cccc(C)c2)n1`, -0.323; for `CN(C)C(=O)CN(c1ccc2c(c1)OCO2)S(C)(=O)=O`, -0.0253. The figure for `COc1ccc(NC(=O)Cn2c(=O)n(CC(=O)NCc3ccco3)c(=O)c3ccccc32)cc1` is 0.213; for `CCCCCCn1c(C)nc2c(c1=O)c1nc3ccccc3nc1n2/N=C/c1ccco1` it is 0.218. For `CCOC(=O)c1c(NC(=O)c2ccccc2C)sc2c1CC(C)(C)OC2` the value was -0.332; for `O=C(Nc1nccs1)c1ccc2nccnc2c1`, 0.133.

The compound `CC(=O)c1cnc(Nc2ccccc2)s1` gave a z-score of 0.548. The figure for `Cc1sc2ncnc(SCC(=O)NCC(C)C)c2c1C` is -0.208; for `O=c1[nH]c2ccccc2c(=O)n1Cc1ccccc1` it is 0.345; for `O/N=C1\CCc2cc(Cl)ccc21` it is 0.365. With `O=C(CN(Cc1cccs1)C(=O)CNS(=O)(=O)c1ccc(F)cc1)NCc1ccco1`, the z-score is -0.317. In turn, `O=C(CSc1nnc(NC2CCCCC2)s1)NN1C(=O)NC2(CCCCC2)C1=O` came in with a z-score of 0.151. `Cc1ccc(Cn2c(SCC(C)C)nc3c2c(=O)[nH]c(=O)n3C)cc1`: the z-score was -0.876.

`COC(=O)c1cccc(NC(=S)Nc2cccc(Cl)c2Cl)c1` gave a z-score of 2.5.

The compound `Cc1noc(C)c1C(=O)N1CCN(CCc2ccccc2)CC1` returned a z-score of -0.189.

With `C/C(CC(=O)NC(C)C)=N\NC(=O)COc1cc(C)c(Br)cc1Br`, the z-score was 6.24 (active). `CCN1CCN(C(=O)C2c3cc(OC)c(OC)cc3C(=O)N(C)C2c2ccc(SC)cc2)CC1` (stereo unspecified) had a z-score of 0.574.

For `Cc1cc(C(=O)CSc2nnc(-c3ccncc3)n2-c2ccccc2)c(C)n1C`, the z-score is 4.58 (active). For `N=c1c2c(-c3ccccc3)c(-c3ccccc3)n(Cc3ccco3)c2ncn1CCN1CCOCC1` the value was -0.19. For `CCOc1ccc(-c2nc(-c3cccnc3)no2)cc1OCC` the value was 0.841; for `CCOc1ncccc1C(=O)OCC(=O)N1CC(=O)Nc2ccccc21`, 2.36; for `O=C(NC(=S)Nc1ccc(N2CCOCC2)cc1)c1cccc([N+](=O)[O-])c1`, 0.169. The figure for `Nc1nonc1C(=O)NCCNCc1cc(Br)ccc1OCc1ccc(F)cc1` is 0.587. The compound `Cc1onc(-c2c(F)cccc2Cl)c1C(=O)N1C=CC(C(F)(F)F)=NCC1` yielded a z-score of -0.013. The figure for `CCN(C(=O)COC(=O)c1cc(NS(=O)(=O)c2ccc(Cl)c([N+](=O)[O-])c2)ccc1O)C1CCCCC1` is 2; for `CC(C)(C)C(=O)NC(=S)NCCc1ccccc1` it is -0.0291; for `N#Cc1cnn(Cc2ccccc2)c1N` it is -0.318. For `CCCCNC(=S)NNC(=O)c1csc(C)c1C` the value was 0.0325; for `CCSc1ncnc2sc(C)c(C)c12`, -0.112. The figure for `CCOC(=O)c1sc(NN=C(C(=O)OC)C(=O)OC)c(C(=O)OCC)c1C` is 2.57.

For the compound `Cc1ccc(Nc2nc(N)nc(CC#N)n2)cc1`, the z-score is 0.115. The figure for `CCc1nnc(NC(=O)CSc2nnc(-c3c[nH]c4ccccc34)n2CC)s1` is 5.79 (active). Regarding `CCC(=O)NC(=S)Nc1ccc(NC(=O)COc2ccc(Cl)c(C)c2)cc1`, the z-score is -0.0852. The figure for `COc1cc(Nc2nc(SCC#N)nc3ccccc23)cc(OC)c1OC` is 2.31. The figure for `Cc1ccc(S(=O)(=O)NCC(C)NS(C)(=O)=O)cc1` (stereo unspecified) is -0.186.
